Laboratory results as given in PubChem BioAssay AID2018 (Sanford-Burnham Center for Chemical Genomics, 2009).
In all, about 1,200 compounds went through this assay and about 600 (50%) were called active. So high a share suggests a set chosen from earlier hits. Some of the results follow. Entries with a potency or affinity are not part of this list. Values without a mark were called inactive. Cut-off read from the data, not from the text of the source: active = inhibition above about 42%; inactive = the rest.

What follows are compounds tested against SUMO-conjugating enzyme UBC9 (Homo sapiens) (UniProt P63279) (assay: SUMOylation inhibitor hit validation, confirmation, SUMOylation inhibitor project, biochemical, AlphaScreen (AID 2018)). Details: AlphaScreen in vitro SUMOylation assay; at 35 µM; active compounds read high.
Chain of SUMO-conjugating enzyme UBC9 (Homo sapiens) (P63279 whole entry, looked up): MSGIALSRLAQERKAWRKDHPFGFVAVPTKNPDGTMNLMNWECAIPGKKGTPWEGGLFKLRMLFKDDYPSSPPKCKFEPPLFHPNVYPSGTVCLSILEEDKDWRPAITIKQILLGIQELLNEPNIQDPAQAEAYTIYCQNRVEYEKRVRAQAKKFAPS

Compound	inhibition
Cc1c(C)c2cc(Cl)c(O)c(CN3CCN(C)CC3)c2oc1=O	-1%
CCCCOc1ccc(CSc2ncn[nH]2)cc1	3.3%
CCC(=O)c1ccccc1OCCSc1nc(C)cc(=O)[nH]1	10.6%
CC(=O)c1ccc(N2CCN(C(=O)c3cccs3)C(C)C2)c(F)c1 (configuration not stated)	14.2%
COCCn1c(-c2cccs2)csc1=Nc1cccnc1	12.7%
CCOc1cc(CNc2ccccc2SC)ccc1O	65.8% (active)
O=C1CC(N2CCOCC2)=NN1c1ccc([N+](=O)[O-])cc1	51.4% (active)
COc1ccc(S(=O)(=O)Nc2ccc(O)c3ccccc23)cc1	48.3% (active)
CCc1ccc(NC(=S)Nc2cccc3cnccc23)cc1	69.6% (active)
Cc1nnc(N/N=C\c2ccc(-c3ccccc3[N+](=O)[O-])o2)n1N	-4.6%
Cc1ccc(C2Nc3cccc4cccc(c34)N2)s1	71.9% (active)
Cc1c2c(=O)n(-c3nc4ccccc4s3)nc-2cc(O)n1Cc1ccccc1	20.5%
CN(C)C=Nc1ccc2nc3c(cc2c1)[nH]c1ccccc13	20.5%
O=C1C=C(N(CCO)Cc2ccccc2)c2ccccc2C1=O	101% (active)
Cc1cc(-c2csc(NC(=O)c3ccc(=O)[nH]c3)n2)c(C)n1Cc1ccccc1	29.1%
CC(C)c1onc(C(=O)N2CCC(C(N)=O)CC2)c1[N+](=O)[O-]	-13.8%
CCOC(=O)c1ccc(N2C(=O)c3n[nH]c(-c4ccco4)c3C2c2ccc([N+](=O)[O-])cc2)cc1 (configuration not stated)	34.2%
COc1ccc(C(N)c2nccc3cc(OC)c(OC)cc23)cc1OC (configuration not stated)	22.1%
Cc1cc(=O)[nH]c(SCC(=O)Nc2cccc(C(F)(F)F)c2)n1	-20.9%
CN1C(=O)N(C)c2ccc(C=O)c3cccc1c23	22.2%
Cn1c(C(=O)N2COCC2(C)C)cc2c(=O)n3ccccc3nc21	-16.1%

Compound	inhibition
O=C1N=c2ccccc2=C1c1c(O)n(-c2cccc(F)c2)[nH]c1=O	12%
Cc1ccc2[nH]c3c(c2c1)CN(C(=O)CN1CCCc2ccccc21)CC3	41%
CCOc1cc2c(C#N)c(N3CCNCC3)nc(N)c2c(N)n1	18.3%
Cn1c(NNC(=O)c2c(F)cccc2F)cc(=O)n(C)c1=O	42.1% (active)
Cc1ccccc1-c1nc2cc(N)ccc2o1	21.4%
Cc1oc2c(c1C(=O)N1CCC(C)CC1)C(=O)c1ccccc1C2=O	29.2%
COc1ccc(-n2c(N)c(C(=O)NCc3ccco3)c3nc4ccccc4nc32)cc1OC	33.2%
CCOC(=O)C1CCN(C2=C(NS(=O)(=O)c3ccc(Br)cc3)C(=O)c3ccccc3C2=O)CC1	91.9% (active)
Cc1ccc(NC(=O)Nc2ccno2)cc1	-5.1%
COCCn1c(N)c(C(=O)NCC2CCCO2)c2nc3ccccc3nc21 (configuration not stated)	42.3% (active)
CCCC(=O)NC(=S)Nc1cccc2c(O)cccc12	10.1%
CCN(Cc1cc(=O)n2ccsc2n1)c1cccc2ccccc12	25.6%
COc1ccccc1/C=C/C=N/NC(=O)c1cc(-c2ccco2)[nH]n1	60.4% (active)
Cc1oc(-c2ccc(F)cc2)cc1-c1nn2c(-c3ccoc3C)nnc2s1	22.7%
Cn1nccc1NC(=O)Nc1cccc(Cl)c1	10.6%
O=C1CCN(c2ncccc2[N+](=O)[O-])CC1	-9.6%
COc1ccc2c(c1)CC/C(=C\C=C\c1ccccc1)C2=O	31.7%
Cc1cc(NC(=O)CSc2nnc(Nc3ccccc3C)s2)no1	25.7%
Cc1cccc(/C=N/NC(=O)C(C)Nc2cccc3ccccc23)n1 (configuration not stated)	-0.7%
COc1cccc(/C=N/NC(=O)C(=O)N/N=C/c2cccc(OC)c2O)c1O	98.6% (active)
CCOc1ccc(NC(=S)Nc2ccc3nsnc3c2)cc1	101% (active)

Compound	inhibition
COC(=O)/C(=C\Nc1ccc(Cl)cc1Cl)NC(=O)c1ccc(OC)cc1	22.8%
CC(C)c1ccccc1NC(=O)COc1ccc(C(=O)NCCc2ccccc2)cc1	26.7%
CC(C)c1ccc(S(=O)(=O)/N=C2/C=CC(=O)c3ccccc32)cc1	102% (active)
NN1C(=O)/C(=C\c2ccco2)SC1=S	56% (active)
O=c1[nH]nc(CNc2ccc(O)cc2)c2ccccc12	9.6%
CCOc1ccc(S(=O)(=O)N2CCCC(C(=O)NCc3ccco3)C2)cc1 (configuration not stated)	4.2%
Cc1cc(C)c(S(=O)(=O)Nc2cc(SCC(=O)O)c(O)c3ccccc23)cc1C	43.1% (active)
OCCNC(=S)Nc1ccc2nsnc2c1	54.8% (active)
CCCCCCCC1(C)NC(=O)N(CC(=O)Nc2cc(C)on2)C1=O (configuration not stated)	2.5%
CC(C)(C)C(=O)NC(Nc1cccc2cccnc12)C(Cl)(Cl)Cl (configuration not stated)	7.9%
O=C(Nc1cccc2ccccc12)N1CCc2ccccc2C1	13.1%
S=C(Nc1cccc(Cl)c1)Nc1ccc2cn[nH]c2c1	7.2%
Cn1c(=O)c(Nc2ccc(O)cc2)c2c3c(cccc31)C(=O)c1ccccc1-2	91.8% (active)
CC1=NN(c2ccc(C)cc2C)C(=O)C1C(c1cccc(O)c1)C1C(=O)N(c2ccc(C)cc2C)N=C1C (configuration not stated)	81.1% (active)
CC(C)CNC1=CC(=O)CC(c2ccco2)C1 (configuration not stated)	0.4%
CSc1ccc(-c2cc(=O)c3ccccc3o2)cc1	-11%
CCOc1cc2c(C#N)c(N3CCOCC3)nc(N)c2c(N)n1	44.2% (active)
CC(=O)c1ccc(NC(=O)Nc2cccnc2)cc1	-7.1%
CCOC(=O)c1c(C)oc2c1c(C=NCCO)c(O)c1ccccc12	99.7% (active)
O=C1/C(=C/c2ccco2)Oc2c1ccc(O)c2CN1CCCCC1	9.4%
